Shown are actives, neighbours in structure and some others; about 4.8% of the full set was active somewhere.
DAX1 inh-1: NR0B1 (DAX1) inhibition. P51843. HEK293 Gal4-DAX1 luciferase reporter, luminescence. inhibition, % at 6.75 µM. hit rate 0.99% among 340,000;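 active = inhibition above the mean over all tested compounds plus 3 SD, cut at about 4.2% in these data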;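 note: 0% = DAX1-transfected cells with DMSO and 100% = empty-vector control cells with DMSO; inhibition shows as a rise in luminescence from relieved DAX1 repression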
Target sequence (P51843 207-470 limits assumed): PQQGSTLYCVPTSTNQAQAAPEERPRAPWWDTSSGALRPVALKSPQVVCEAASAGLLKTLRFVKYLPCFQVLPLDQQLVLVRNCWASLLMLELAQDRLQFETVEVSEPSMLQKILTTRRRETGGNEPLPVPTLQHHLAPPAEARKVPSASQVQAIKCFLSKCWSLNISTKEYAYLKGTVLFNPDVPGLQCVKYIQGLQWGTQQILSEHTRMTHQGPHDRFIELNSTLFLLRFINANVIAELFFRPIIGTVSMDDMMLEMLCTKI
hgDAF-12 ag: activates the H. glycines DAF-12 receptor ligand-binding domain. HEK293 GAL4-hgDAF12 UAS-luciferase reporter, agonist luminescence; normalized to butyrate control. activation, % at 6.8 µM. hit rate 1.8% among 370,000;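 active = activation above a cutoff set at the mean of all screened compounds plus 3 SD, cut at about 10% in these data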;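 note: 0% = DMSO wells and 100% = sodium butyrate wells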
DAX1 inh-2: inhibitors of DAX1 repression of SF-1 activated StAR promoter; HEK293T StAR-luciferase reporter, SF-1/DAX-1 repression relief; AID 652010; inhibition, % at 6.8 µM; hit rate 1.1% among 370,000;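 active = inhibition above the mean over all tested compounds plus 3 SD, cut at about 3.6% in these data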;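 note: 0% = DAX-1 cells with DMSO and 100% = cells lacking DAX-1 with DMSO; higher inhibition means more luminescence from relief of DAX-1 repression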
ssDAF12 agonist: activates DAF-12 receptor from parasite S. stercoralis | HEK293 ssDAF-12/GRIP1 lit1-tk-luc reporter, luminescence; % of 3 µM dafachronic acid response | activation, % at 6.8 µM | hit rate 1% among 370,000;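 active = activation above the mean over all tested compounds plus 3 SD, cut at about 0.9% in these data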;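 note: 0% = DMSO-only wells and 100% = 3 µM delta7-dafachronic acid wells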
SMARCA2 activ: activators of SMARCA2 function | MG213 cells, MMTV-luciferase reporter, dexamethasone, overnight | activation, % at 9.1 µM | hit rate 1% among 370,000 | AID 652017; in the data active = activation above about 7.8%;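 note: 0% = vehicle wells and 100% = reference activator wells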
hcDAF12 agonist: activators of H. contortus DAF-12 nuclear receptor | HEK293 hcDAF-12 lit1-tk-luc reporter, luminescence; 0% DMSO, 100% Δ7-dafachronic acid | activation, % at 6.8 µM | hit rate 1.4% among 370,000 | AID 652067;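 active = activation above the mean of all tested compounds plus 3 SD, cut at about 5.5% in these data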;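 note: 100% = response to 3 µM Δ7-dafachronic acid high control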
SMARCA2 conf: SMARCA2 activation, confirmation screen | shares compounds with SMARCA2 activ | MG213 cells, MMTV-luciferase with dexamethasone, luminescence, overnight; MG213 cells expressing E1A, Rb sequestered; DMSO wells 0%, reference activator 100% | activation, % at 9.1 µM | hit rate 30% among 3,500 | AID 652260;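 active = activation above its plate's cutoff, the mean activation of tested wells plus 3 SD, cut at about 7.9% in these data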
VP16 Luc act: GAL4-VP16 reporter activation counter-screen | shares compounds with SMARCA2 activ | HEK293 GAL4-VP16 pG5luc reporter, luciferase luminescence; scaled: DMSO wells 0%, SAHA wells 100% | activation, % at 9.1 µM | hit rate 41% among 3,500;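 active = activation above the solvent-only control well mean plus 3 SD, averaged across control plates, cut at about 5.2% in these data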
Numbers without * were called inactive; nt = no result given; ! = a repeat was not active.

SMILES	DAX1 inh-1	hgDAF-12 ag	DAX1 inh-2	ssDAF12 agonist	SMARCA2 activ	hcDAF12 agonist	SMARCA2 conf	VP16 Luc act
Cc1ccc(/C=N/NC(=O)c2ccccn2)o1	1	9	3	-1	11*	5	5	4
O=C(O)c1cccc(N2CCCC2=O)c1	0	-1	0	-2	3	-2	nt	nt
COc1cc2nc(N(C)C)nc(N)c2cc1OC	0	3	0	-1	13*	1	28*	0
Cc1ccc(-c2cn(-c3ccccc3)c(SCC(N)=O)n2)cc1C	0	7	2	-1	9.8*	0	3	6.6*
Cc1ccc(S(=O)(=O)N2CCOCC2)cc1C(=O)NCc1cccnc1	0	-1	0	-1	10*	-3	0	1
NC(=O)c1ccc(N2CCN(c3ncc(C(F)(F)F)cc3Cl)CC2)cc1	-1	0	0	-1	-1	-2	nt	nt
CCCCN1C(=O)c2ccccc2C1C(=O)NC1CCCC1 (stereo unspecified)	0	0	1	-2	-1	-2	nt	nt
COc1ccc2c(c1)c1nc3n(c(=O)c1n2CC(=O)Nc1ccccc1)CCCS3	1	-1	0	-1	11*	-1	1	0
CCOC(=O)N1CCN(S(=O)(=O)c2ccc(C(=O)Nc3sc4c(c3C#N)CCC4)cc2)CC1	1	1	0	-1	11*	4	-2	1
O=C(Nc1ccc(F)cc1)c1ccc(CSc2ccc(Cl)cc2)o1	-1	1	0	-1	-1	1	nt	nt
CC1CC(C)CN(CCCNC(=O)c2ccc3nc(N4CCOCC4)sc3c2)C1 (stereo unspecified)	0	-1	0	-2	-3	-1	nt	nt
COc1cc2nc(C3CCC3)nc(N3CCN(c4ccccc4OC)CC3)c2cc1OC	-1	-2	-1	-2	9.4*	-3	-2	0
O=C(Oc1ccc2ccccc2c1Cl)N1CCCCCC1	1	6	4.1*	0	9.3*	1	5	24*
O=C(c1cnn2cccnc12)N1CCN(c2ccccc2)CC1	1	6	3	-1	13*	4	2	2
CCN(CC)c1ccc(/C=N/NC(=O)Nc2ccccc2)cc1	2	11*	2	0	11*	4	11*	11*
CCOC(=O)C1(CCOc2ccccc2)CCN(Cc2cnc(C)[nH]2)CC1	-1	4	-1	-2	-1	-1	nt	nt
COc1ccc(C2=Nn3c(nnc3-c3ccccc3F)SC2)cc1OC1CCCC1	-5	-8	-1	-2	17*	-3	30*	20*
COc1cc(/C=C/C(=O)OCC(=O)Nc2ccc(Cl)cn2)ccc1O	0	1	1	-1	10*	0	4	1
Cc1c(NC(=O)c2ccc(=O)oc2)c(=O)n(-c2ccccc2)n1C	1	0	0	-1	-3	1	nt	nt
COc1ccc(C2CC(=O)N(C)c3ccccc3S2)cc1OC (stereo unspecified)	3	7	1	-1	10*	5	12*	9.6*
CNC(=O)c1cc2cccc(OC)c2oc1=O	0	-1	1	-1	-1	1	nt	nt
O=C(Nc1ccc2ncccc2c1)c1ccccc1Br	2	nt	nt	nt	nt	nt	nt	nt
CCCCN(C(=O)C(C)Oc1ccc(Cl)cc1)c1c(N)n(CCCC)c(=O)[nH]c1=O (stereo unspecified)	1	-2	2	-1	8.2*	0	-1	-2
O=C(CCl)NCCCCCCCCCNC(=O)CCl	-1	-4	-2	-1	8.8*	-2	7	-1
N/C(=N\OC(=O)c1cccs1)c1cccnc1	3	3	1	-1	7	3	nt	nt
SMILES	DAX1 inh-1	hgDAF-12 ag	DAX1 inh-2	ssDAF12 agonist	SMARCA2 activ	hcDAF12 agonist	SMARCA2 conf	VP16 Luc act
C=C1C(=O)[C@]23C[C@H]1CC[C@H]2[C@]1(C)[C@@H](O)CC[C@@](C)(C(=O)O)[C@H]1C[C@@H]3O	nt	-1	4.3*	0	21*	0	37*	2
COc1ccc(COC(=O)c2nc3nc(C)cc(C)n3n2)cc1F	-1	2	-1	-1	8.2*	1	-2	0
Clc1ccc2c(NCCNC3CCCCC3)ccnc2c1	0	-1	0	-1	12*	0	-10	1
COc1cccc(C(=O)Nc2ccc(NC(=O)C(C)C)nc2)c1	2	-3	0	-1	8.5*	-1	2	3
Cc1ccc(C(=O)N/C(N)=N/c2nc3ccccc3o2)cc1	0	3	0	-1	2	-1	nt	nt
Cc1ccc(CNC(=O)CN2C(C)CCCC2C)cc1 (stereo unspecified)	-1	-1	0	-2	-3	-1	nt	nt
O=C1/C(=C/c2ccccc2)Oc2cc(OC(=O)N3CCOCC3)ccc21	2	-1	0	-1	-2	0	nt	nt
COc1ccc(NC(=O)C(c2ccc(C)cc2)N(C)C(=O)c2ccc(=O)[nH]c2)cc1 (stereo unspecified)	0	3	0	-1	6	0	nt	nt
CN(C(=O)c1ccc(NC(=O)Cc2cccc(NC(=O)C3CCN(C(=O)C4CCCCC4)CC3)c2)cc1)C1CC1	0	0	-2	-1	-5	-1	nt	nt
Cc1cc(C)nc(SCc2cn3ccccc3n2)n1	0	-2	0	-1	-2	-1	nt	nt
COc1ccc(/C=C(\C#N)C(=O)Nc2cc(S(=O)(=O)N3CCOCC3)ccc2N2CCCC2)cc1	-1	1	0	-2	0	-2	nt	nt
CCc1ccc(NC(=O)C(=O)NCC2CCCO2)cc1 (stereo unspecified)	4.6*	8	4.3*	-1	11*	3	4	16*
CCCc1ccc(OCc2ccc(C(=O)N3CCSCC3)o2)cc1	0	8	2	0	8.3*	2	4	7.4*
CN(C)c1ccc(/C=N/NC(=O)c2ccccn2)cc1	1	12*	3	1.3*	8.0*	5	6	7.5*
COc1cc(C(=O)NCC(=O)OCc2ccccc2Cl)cc(OC)c1OC	1	1	0	-2	-2	-2	nt	nt
O=C(NC1CCCCCC1)C1CCN(S(=O)(=O)N2CCC3(CC2)OCCO3)CC1	1	0	-1	-1	9.9*	1	-2	2
COc1cccc(/C=N/Nc2nnc(C)n2N)c1OCc1ccccc1Cl	-1	-5	-2	-1	16*	0	0	1
Cc1[nH]c(=O)c(C(=O)c2ccccc2O)cc1C(=O)O	0	0	0	-1	3	-2	nt	nt
